# Screening results (PubChem)
# The list is not random: actives were taken first. Their share in the collection is about 11%.
# HEK cytotox: kills HEK 293 cells | actives 6.6% (n = 94,000) | Potency, µM (highest dose often 115 µM), for the others: at the highest dose activity change, negative = cytotoxicity, usual class: inhibitors | HEK 293 viability, ATP luminescence (CellTiter-Glo), 48-72 h; note: nearly all actives have a fitted effect of over 60% in size
#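 250 HEK 293 cells/well; compound by pintool; incubated 48 or 72 hr at 37 degree Celsius; CellTiter-Glo added, 10 min RT, luminescence imaged.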
# 3T3 cytotox: kills NIH 3T3 cells; NIH 3T3 viability, CellTiter-Glo ATP luminescence, 48-72 h; Potency, µM (top dose mostly 96.7 µM), inactives show top-dose activity change, negative = cytotoxicity, most hits filed as inhibitors; actives 4.3% (n = 94,000); AID 1345082; note: nearly all actives have a fitted effect of over 55% in size
#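 Viability of NIH 3T3 cells after 48 or 72 hr compound treatment at 37 °C was assessed by CellTiter-Glo, with luminescence imaged following a 10 min room-temperature step.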
# FLuc inh: blocks purified firefly luciferase enzyme activity; P08659; purified P. pyralis luciferase, luminescence, biochemical; Potency, µM (series often up to 115 µM), hits mostly inhibitors; actives 2.5% (n = 76,000); AID 1347043; note: nearly all actives have a fitted effect of over 65% in size
# Target sequence (P08659 whole entry, looked up): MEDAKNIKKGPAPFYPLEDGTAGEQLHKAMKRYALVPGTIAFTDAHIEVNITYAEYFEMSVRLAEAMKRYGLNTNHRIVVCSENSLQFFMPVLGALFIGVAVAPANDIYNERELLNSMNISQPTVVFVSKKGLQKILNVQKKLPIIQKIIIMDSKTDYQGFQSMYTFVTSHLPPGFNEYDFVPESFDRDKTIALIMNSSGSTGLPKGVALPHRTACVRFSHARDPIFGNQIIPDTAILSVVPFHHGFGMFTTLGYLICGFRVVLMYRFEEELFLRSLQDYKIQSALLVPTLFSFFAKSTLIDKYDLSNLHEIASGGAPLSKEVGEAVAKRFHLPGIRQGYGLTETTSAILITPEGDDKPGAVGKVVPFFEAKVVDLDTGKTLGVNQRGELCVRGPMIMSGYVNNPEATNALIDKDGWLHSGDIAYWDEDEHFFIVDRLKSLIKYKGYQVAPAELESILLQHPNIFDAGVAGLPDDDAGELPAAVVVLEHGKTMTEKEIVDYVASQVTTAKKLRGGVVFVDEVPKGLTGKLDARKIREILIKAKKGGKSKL
#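 Purified 10nM P. pyralis luciferase with 10uM D-luciferin and 10uM ATP in 50mM Tris acetate pH 7.5, 10mM Mg acetate, 0.01% Tween-20, 0.05% BSA. qHTS titration; luminescence read by CCD imager.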
# NPR1 antag: blocks ANP-stimulated signaling of human Npr1 receptor; HEK293 hNpr1 GloSensor cGMP, ANP-stimulated luminescence; Potency, µM (doses to about 46.3 µM), for inactives: top-dose activity change, negative = inhibition, hits mostly inhibitors; actives 1.6% (n = 76,000); P16066; calls by dose curve; note: nearly all actives have a fitted effect of over 60% in size
#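 Compound pre-incubated 30 min at room temperature on GloSensor-loaded HEK293 cells stably carrying hNpr1 and the pGS-40F cGMP biosensor. Stimulation uses hNppA at 0.1 nM final; luminescence is taken at baseline and 20 min post-agonist.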
# * marks the source's active call; other numbers are inactive results; i = inactive; ? = inconclusive; / = not tested or not shown; ! = not active in a repeat; [ ] = another dose, or the depositor's remark. Unless noted, calls come from the whole dose curve; as a rule, active = well fitted curve in the direction sought with a large enough effect; inconclusive = small, poorly fitted or top-dose-only effect, or another doubt; inactive = no such curve, though single readings can be large; an effect the other way counts as inactive or inconclusive. % is set by controls: 0 for no effect and ±100 for the full control effect; potency is the fitted concentration of half-maximal effect.
SMILES,HEK cytotox,3T3 cytotox,FLuc inh,NPR1 antag
CN1C[C@H](C(=O)Nc2cccc(Cl)c2)C[C@H]1c1cccc(C(F)(F)F)c1,35µM*,32µM*,i,-22%[70.6 µM]
COCC(=O)NCCNC(=O)c1cccc(-c2ccc(SC)cc2)c1,?,-29%[138 µM],/,/
COc1ccc(CN2C(=O)[C@@H]3C[C@@H](CN3C(=O)c3cnccn3)Oc3ccccc32)cc1,3%[172 µM],?,i,0%[70.6 µM]
Cc1ccc(C(=O)N2CC(c3nnc(-c4ccc(C)cc4)o3)C3(CCOCC3)C2)cc1 (centres undefined),1%,i,i,-1%
O=C1Nc2ccccc2C2(CCN(C(=O)OCc3ccccc3)C2)O1 (centres undefined),?,?,i,-18%
O=C(COc1ccccc1)Nc1ccc2c(c1)CN(Cc1ccccc1F)C(=O)CO2,?,?,i,?
c1ccc(-c2ccc(CNCc3cccs3)o2)cc1,?,-22%,35µM*,-25%
O=C(c1ccc2cc[nH]c2c1)N1CCCN(c2cc(-c3ccc(F)cc3)[nH]n2)CC1,40µM*,?,i,?
Cc1ccccc1C(=O)N1CCC(CCC(=O)N2CCN(C(C)C)CC2)CC1,-5%,-6%,/,/
COc1ccccc1-n1c(=O)c(C(=O)N2CCN(C(=O)c3cccc(Cl)c3)CC2)nc2cccnc21,-3%,1%,/,/
COc1ccccc1-c1cccc(C(=O)N2CCN(C(=O)c3ccccc3F)CC2)c1,89µM*,-24%,/,/
COc1cccc(N2C(=O)NC(=NC3CCCC3)C23CCCN(CCC(C)C)C3)c1 (centres undefined),?,32µM*,/,/
Cc1csc(NC(=O)[C@@H]2C[C@H](c3cccc(C(F)(F)F)c3)N(Cc3cnn(C)c3)C2)n1,?,28µM*,i,-13%
O=C(Cc1c[nH]c2ncc(-c3ccccc3)cc12)NC1CC1,?,89µM*,i,?
NCc1cccc(-c2ccc(OC(F)(F)F)cc2)c1,40µM*,32µM*,/,/
O=C(NCc1ccc(Cl)cc1)c1cn2cc(-c3ccccc3)sc2n1,?,-11%,/,/
COc1ccccc1-n1c(=O)c(C(=O)N2CCN(C(=O)NC(C)C)CC2)nc2cccnc21,-4%,i,/,/
COc1cccc(N2C(=O)NC(=NC3CCCCC3)C23CCN(Cc2cccnc2)CC3)c1,-9%,?,/,/
CC(=O)NCC(=O)N1Cc2ccccc2CC2(CCCCN2CC2CCNCC2)C1 (centres undefined),i,i,/,/
COc1cc(Cl)ccc1C(=O)NC1CCN(c2cc(-c3ccc(F)cc3)[nH]n2)CC1,?,35µM*,i,-4%
COc1ccc(NC(=O)CCc2ccc3c(c2)CN(C(=O)NC(C)C)CCO3)cn1,79µM*,-10%,i,-30%
O=C(c1ccccc1C(F)(F)F)N1CCc2c(nc3cc[nH]n3c2=O)C1,7%,i,i,-2%
COc1ccc(Nc2cnc3ccc(-c4ccccc4)nn23)cc1OC,63µM*,?,i,-13%[70.6 µM]
O=C(NCc1ccc(F)cc1)C1CCN(C(=O)c2ncn3c2COC(c2ccc(Cl)cc2)C3)CC1 (centres undefined),8%,-1%,?,1%
CCOC(=O)C1=C(C)N=C2SC=C(CC(=O)Nc3ccc(C)c(C)c3)N2C1c1cccc(OC)c1 (centres undefined),45µM*,40µM*,i,-16%
SMILES,HEK cytotox,3T3 cytotox,FLuc inh,NPR1 antag
COc1cccc(C(=O)NC2CCN(Cc3cccc(-c4ccc(F)cc4F)c3)CC2)c1,32µM*!,35µM*!,/,/
COc1ccc(-c2onc(C)c2C(=O)NCc2ccccc2)cc1,?,?,i,0%
c1ccc(Cc2noc(-c3nc(-c4ccc5c(c4)OCO5)no3)n2)cc1,-8%,-10%,i,3%
CCOc1ccccc1C(=O)NC1CCN(c2cc(-c3cccs3)[nH]n2)C1 (centres undefined),?,?,i,-22%
Cn1ncc2c(C(=O)Nc3cccnc3)cc(-c3ccccc3F)nc21,?,-17%,/,/
CCN1c2cc(C(=O)Nc3ccc(C)c(Cl)c3)ccc2C(=O)N2CCCC21 (centres undefined),?,?,i,0%
CC1(C)[C@H]2CC[C@@H](CNC(=O)c3cncc(Br)c3)[C@@H]1C2,79µM*,?,i,5%
CCCNC(=O)N1CCN2C(=O)c3cc(-c4cccc(C(F)(F)F)c4)ccc3NC(=O)[C@@H]2C1,?,?,i,3%
CC[C@H]1CN(S(=O)(=O)c2c(C)noc2C)CC[C@H]1CC(=O)NCc1ccc(F)cc1,?,-10%,i,-15%
CN1CCN(c2ccc3ncc(Nc4ccccc4F)n3n2)CC1,112µM*,?,i,-2%[70.6 µM]
CC(C)CNC(=O)CC(c1cccc([N+](=O)[O-])c1)c1c[nH]c2ccccc12 (centres undefined),79µM*,?,i,-16%
CN(C)CCNC(=O)c1nc2nc(-c3ccccc3)c(-c3ccccc3O)cc2n1C,?,79µM*,i,?
COCCN1CCC2(CCC1=O)CCN(C(=O)Nc1ccc(C(=O)OC)cc1)CC2,-4%,-15%,i,-13%
OC(c1ccc2c(c1)CCO2)c1nc(Nc2cccc(C(F)(F)F)c2)n[nH]1 (centres undefined),71µM*,?,i,-8%[70.6 µM]
CN1c2cc(C(=O)Nc3cccc(Br)c3)ccc2C(=O)N2CCCCC21 (centres undefined),35µM*,?,?,0%
COc1cc(OC)cc(C(=O)N2CCC(Cc3nc(-c4cnccn4)no3)CC2)c1,15%,-21%,i,9%
Fc1ccccc1-c1nnc([C@H]2CCN(C3CCOCC3)C2)o1,i,1%[138 µM],71µM*,-1%[70.6 µM]
Cc1ccc(C2Cn3nnc(C(=O)N4CCN(C(=O)c5c(F)cccc5F)CC4)c3CO2)cc1 (centres undefined),?,-40%,i,-10%
O=C(Cc1ccccc1)NCC1CN(C(=O)Cc2cccc(Oc3ccccc3)c2)CC12CN(c1ccccc1)C2 (centres undefined),?,?,i,-17%
COc1ccc(C(=O)NC2CCCN(c3cc(-c4ccc(F)cc4)[nH]n3)C2)cc1F (centres undefined),?,?,?,-14%
Cc1cc(C)cc(NC(=O)N2[C@@H]3CC[C@H]2CC(NC(=O)c2ccc(F)cc2)C3)c1 (some centres undefined),40µM*,?,i,-6%
COCCN1C(=O)CCc2cc(NC(=O)c3ccc(C)cc3C)ccc21,?,?,40µM*,0%
